High-throughput results as filed in PubChem BioAssay.
SW480 rereplic = DNA re-replication induction in SW480 cells; SW480 DNA re-replication, Hoechst DNA content imaging, 48 h; Potency, µM (titrated, usually from 46.1 µM), for the others: top-dose re-replication activation, usual class: activators; 340,000 compounds, 1.8% hits; AID 624297; note: % of control where 0% means no effect; nearly all actives have a fitted effect of over 55% in size
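Hoechst fluorescence of nuclei (405 nm excitation, 500-530 nm emission) measured by plate-scanning imager after 48 hr compound exposure at 37 C; re-replication scored as increased number of nuclei with elevated intensity.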
MCF10A rereplic = induces DNA re-replication in MCF 10a normal breast cells. Potency, µM (top dose mostly 46.1 µM), inactives show at the highest dose activity, positive = re-replication, actives largely listed as activators. MCF 10A DNA re-replication, Hoechst nuclear intensity, 48 h. 350,000 compounds, 2.9% hits; note: % of control where 0% means no effect; nearly all actives have a fitted effect of over 50% in size
HT1080-NT tox = kills 2HG-producing HT-1080-NT fibrosarcoma cells; HT-1080-NT fibrosarcoma viability, CellTiter-Glo ATP luminescence, 48 h; Potency, µM (top dose mostly 46.1 µM), for inactives: at the top dose activity, negative = less viability, hits mostly cytotoxic; 360,000 compounds, 1.6% hits; AID 686970;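 note: NT is the 2HG producing partner of a matched IDH1 knockdown line; 0% = DMSO-treated cells and -100% = media-only wells without cells; nearly all actives have a fitted effect of over 55% in size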
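Viability by CellTiter-Glo luminescence after 48 h compound exposure at 37C of HT-1080-NT cells (750/well, RPMI, 5% FBS). % activity scaled between DMSO wells and medium-only wells, then curve-fitted and categorized by curve class.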
KB-3-1 tox = kills parental KB-3-1 adenocarcinoma cells | KB-3-1 viability, CellTiter-Glo ATP luminescence, 72 h | Potency, µM (highest dose often 46.1 µM), most hits filed as cytotoxic | 400,000 compounds, 1.4% hits | AID 1347075; note: % is set by controls: 0 for no effect and ±100 for the full control effect; nearly all actives have a fitted effect of over 60% in size
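Parental KB-3-1 viability, qHTS format: 72 h compound exposure, 37 °C; CellTiter-Glo; media-only wells and DMSO plates as controls; concentration-effect fits on corrected data.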
HT1080 IDH1KD tx = kills HT-1080 cells with IDH1 knockdown | HT-1080 IDH1 knockdown viability, ATP luminescence, 48 h | Potency, µM (top dose mostly 46.1 µM), inactives show at the highest dose activity, negative = toxicity, hits mostly cytotoxic | 360,000 compounds, 2% hits;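 note: 0% = DMSO wells and -100% = cell-free medium wells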
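CellTiter-Glo luminescence after 48 h compound exposure at 37 degrees C of IDH1-knockdown HT-1080 cells in 5% FBS RPMI. %Activity scaled between DMSO wells and cell-free media wells, with curves fitted and assigned curve classes.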
KB-V1 MDR tox = kills drug-selected multidrug resistant KB-V1 cells; KB-V1 MDR cells viability, CellTiter-Glo, 72 h; Potency, µM (highest dose often 46.1 µM), most hits filed as cytotoxic; 400,000 compounds, 3.4% hits; note: % is set by controls: 0 for no effect and ±100 for the full control effect; nearly all actives have a fitted effect of over 60% in size
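Drug-selected KB-V1 cells, grown in DMEM lacking phenol red with 10% FBS, receive compound titrations; after three days at 37 degrees C, surviving cell ATP is quantified by CellTiter-Glo luminescence and responses normalized and curve-fitted.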
Active calls of the source: *; i = inactive; ? = inconclusive; . = no result given; ! = a repeat was not active. Shown are actives, neighbours in structure and some others; about 8% of the full set was active somewhere. Calls come from the whole dose curve; as a rule, active = well fitted curve in the direction sought with a large enough effect; inconclusive = small, poorly fitted or top-dose-only effect, or another doubt; inactive = no such curve, though single readings can be large; an effect the other way counts as inactive or inconclusive. Potency is the fitted concentration of half-maximal effect.

SMILES	SW480 rereplic	MCF10A rereplic	HT1080-NT tox	KB-3-1 tox	HT1080 IDH1KD tx	KB-V1 MDR tox
Cc1cc(O)cc2c1O[C@](C)(CCC[C@H](C)CCC[C@H](C)CCCC(C)C)CC2	6%	19%	.	.	.	.
C[N+](C)(C)CC1CCCc2ccccc2C1=O (configuration not stated)	16%	13µM*	?	?	5.8µM*	i
C=C1C(=O)O[C@@H]2C[C@@H](C)[C@@H]3C=CC(=O)[C@@]3(C)[C@@H](O)[C@H]12	?	0.92µM*	1.5µM*	?	0.58µM*	i
CC[C@H]1CN2CCc3cc(OC)c(OC)cc3C2C[C@@H]1C[C@H]1NCCc2cc(OC)c(OC)cc21 (some centres not stated)	?	?	0.052µM*	0.21µM*	0.052µM*	2.1µM*
C[C@@H]1O[C@@H](O[C@H]2C[C@@H](O)[C@]3(CO)[C@H]4[C@H](O)C[C@]5(C)[C@@H](C6COC(=O)C6)CC[C@]5(O)[C@@H]4CC[C@]3(O)C2)[C@H](O)[C@H](O)[C@H]1O (some centres not stated)	5.2µM*	?	1.8µM*	?	0.82µM*	1.6µM*
COc1ccc(CN2Cc3cnnn3-c3ccccc3C2C)cc1 (configuration not stated)	?	?	-24%	13µM*	?	?
Cc1cc(C(=O)Nc2ccc3c(c2)OCCO3)nn1C(C)(C)C	-1%	9%	1%	i	-4%	i
CN1CCN(c2ncnc3nc[nH]c23)CC1	-108%	0.26µM*	0%	i	1%	i
O=c1cccc2n1CC1CC2CN(Cc2c(F)cccc2Cl)C1 (configuration not stated)	-6%	22%	11%	i	11%	?
CC12CC[C@H]3[C@@H](CCC4(O)C[C@H](O)CCC34/C=N/NC(=O)c3ccc(O)cc3)C1(O)CCC2C1=CC(=O)OC1 (some centres not stated)	-9%	0%	0%	i	6%	i
C=CCN1CCc2cccc3c2[C@H]1Cc1ccc(O)c(O)c1-3	?	12%	?	i	?	?
CC(=O)OC1C[C@H](O[C@@H]2C(O)C[C@H](O[C@@H]3C(O)C[C@@H](OC4CC[C@]5(C)C(CCC6C5CC(O)[C@@]5(C)C(C7=CC(=O)OC7)CC[C@@]65O)C4)OC3C)OC2C)O[C@H](C)[C@H]1O[C@H]1OC(CO)C(O)C(O)C1O (some centres not stated)	?	0.12µM*	.	.	.	.
CC(=NCCc1c[nH]c2ccccc12)c1c(O)n(Cc2ccccc2)c(=O)[nH]c1=O	15µM*	?	-27%	i	?	12µM*
COc1ccc(-c2nnc(Nc3nc4c(OC)cccc4s3)o2)c(OC)c1	0%	5%	4µM*	?	3.2µM*	?
CCCCn1c(N)c(C(=O)OCCOC)c2nc3ccccc3nc21	?	?	14%	i	16%	?
COc1ccc(S(=O)(=O)N2c3ccc(F)cc3CCC2C)cc1 (configuration not stated)	?	0.92µM*	1.8µM*	1.6µM*	3.7µM*	1.6µM*
O=C(c1c[nH]cc1-c1ccccc1)c1cccc2ccccc12	22%	17%	23µM*	i	15µM*	i
COc1cc(C(=O)N/N=C/c2ccc(OC(=O)N3CCOCC3)cc2)cc(OC)c1OC	21µM*	6.5µM*	?	i	23µM*	?
O=Cc1cn(Cc2c(F)cccc2Cl)c2ccccc12	-20%	?	0%	?	-12%	16µM*
COc1ccc(C)cc1NC(=O)c1cccn(Cc2cccc([N+](=O)[O-])c2)c1=O	.	.	.	i	.	i
CCCCCCn1c(N)c(C(=O)NCCN2CCOCC2)c2nc3ccccc3nc21	21µM*	0.82µM*	?	?	?	?
COC(=O)C(O)(c1ccc(NC(=S)NC(=O)c2ccc(Cl)cc2Cl)c(C)c1)C(F)(F)F (configuration not stated)	17%	?	?	?	?	?
CCOC(=O)/C(C#N)=C1/SC(C)C(=O)N1c1ccc(Br)cc1 (configuration not stated)	0%	?	2%	i	0%	i
CCOc1cc(CNC2CCCC2)cc(Cl)c1OCc1ccc(F)cc1	?	?	?	i	?	i
